# Measured values: PubChem BioAssay (EPA / NIEHS)
# Several values for one entry are separate records, joined by “and”; a condition that tells them apart may be missing. Equal entries are not always repeated. Inconclusive results are not listed. Some compounds were tested as several samples or in several runs, with calls that do not always agree. Activity calls are given as the source filed them. The calls were made as follows: active = hit-call score of the fitted dose curve at least 0.9, where 1 is the maximum; inconclusive = response in the unintended direction; inactive = score below 0.9.
# Experiments:
# [1] = target: guinea pig Opioid, Kappa 1 Receptor (OpiateK), OPRK1 (gene 100135587) (UniProt P41144); experiment: NVS_GPCR_gOpiateK: NovaScreen (NVS) G Protein-Coupled Receptor Assay for guinea pig Opioid, Kappa 1 Receptor (OpiateK) (AID 2283252);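 also: radioligand displacement from kappa opioid receptor in guinea pig cerebellar membranes; active means reduced radioligand binding relative to DMSO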
# Description: NVS_GPCR_gOpiateK is a biochemical, single-readout assay that uses extracted gene-proteins from Guinea pig cerebellar membranes in a tissue-based cell-free assay. Measurements were taken 2 hours after chemical dosing in a 48-well plate.NVS_GPCR_gOpiateK is one of one assay component(s) measured or calculated from the NVS_GPCR_gOpiateK assay. It is designed to make measurements of radioligand binding, a form of binding reporter, as detected with scintillation counting signals by Filter-based radiodetection technology.Data from the assay component NVS_GPCR_gOpiateK was analyzed into 1 assay endpoint. This assay endpoint, NVS_GPCR_gOpiateK, was analyzed in the positive analysis fitting direction relative to DMSO as the negative control and baseline of activity. Using a type of binding reporter, loss-of-signal activity can be used to understand changes in the binding as they relate to the gene Oprk1. Furthermore, this assay endpoint can be referred to as a primary readout, because the performed assay has only produced 1 assay endpoint. To generalize the intended target to other relatable targets, this assay endpoint is annotated to the gpcr intended target family, where the subfamily is rhodopsin-like receptor.
# (§1) Binding assays used specific radioligands (tritiated, iodinated) with non-radioactive competitive displacement ligands in agonist or antagonist protocols (as indicated) and various reference compounds and inhibitors to titrate specific binding to receptors and transporters. Most enzyme assays (CYPs, kinases, phosphatases, proteases, HDACs) used recombinant protein and specific substrates (fluorescence mostly, some colorimetric and radioactive) and inhibitors, followed by a biochemical separation of substrate and product. All assays for the biochemical HTS were initially run in duplicate at a single concentration (10 uM for CYP450 assays and 25 uM for all others). […] Each assay was run with positive and negative controls, and concurrent controls on every plate. The follow-up (secondary) screen tested active chemical-pairs in concentration series, as well as a few additional assays not tested in the primary screen, some selected negative inactives, and several cases re-run in the concentration series for confirmatory purposes.
# [2] = target: human Adrenergic, Alpha 2A Receptor (Adra2A), ADRA2A (gene 150) (UniProt P08913); experiment: NVS_GPCR_hAdra2A: NovaScreen (NVS) G Protein-Coupled Receptor Assay for human Adrenergic, Alpha 2A Receptor (Adra2A) (AID 2283257)
# Summary of the method: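 Displacement of a specific radioligand from HT29 membrane protein was counted by filter scintillation after 1 h. Compounds were screened in duplicate at 25 uM, and actives were retested in concentration series. Fitting was positive-direction against DMSO.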
# [3] = target: human Adenosine A1 Receptor (AdoRA1), ADORA1 (gene 134) (UniProt P30542); experiment: NVS_GPCR_hAdoRA1: NovaScreen (NVS) G Protein-Coupled Receptor Assay for human Adenosine A1 Receptor (AdoRA1) (AID 2283254)
# Summary of the method: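 Membranes from human cortical tissue were incubated with radioligand and test chemical for 1 hour, then filtered and counted. Activity was taken as signal loss relative to DMSO, screened at 25 uM in duplicate before concentration-response follow-up.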
# [4] = target: human Serotonin, 5-Hydroxytryptamine Receptor 5A (5HT5A), HTR5A (gene 3361) (UniProt P47898); experiment: NVS_GPCR_h5HT5A: NovaScreen (NVS) G Protein-Coupled Receptor Assay for human Serotonin, 5-Hydroxytryptamine Receptor 5A (5HT5A) (AID 2283251)
# Summary of the method: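 Membranes from HEK293 cells, radioligand binding read by filtration and scintillation after 1 h. Single-concentration duplicate testing at 25 uM, then concentration-response for actives; positive-direction fitting relative to DMSO.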
# [5] = target: human Adenosine A2a Receptor (AdoRA2a), ADORA2A (gene 135) (UniProt P29274); experiment: NVS_GPCR_hAdoRA2a: NovaScreen (NVS) G Protein-Coupled Receptor Assay for human Adenosine A2a Receptor (AdoRA2a) (AID 2283256)
# Summary of the method: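 HEK293-derived receptor preparation, radioligand displacement, 1.5 h, filtration + scintillation read. Loss of bound signal scored vs DMSO. Single-point 25 uM in duplicate first, then concentration-response for actives.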
# [6] = target: human Serotonin, 5-Hydroxytryptamine Receptor 2A (5HT2A), HTR2A (gene 3356) (UniProt P28223); experiment: NVS_GPCR_h5HT2A: NovaScreen (NVS) G Protein-Coupled Receptor Assay for human Serotonin, 5-Hydroxytryptamine Receptor 2A (5HT2A) (AID 2283249)
# Summary of the method: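 Radioligand displacement on human cortex tissue extract, counted by filtration and scintillation 1.5 h post-dosing. Initial single-concentration screen at 25 uM in duplicate, concentration series in follow-up; DMSO as baseline.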
# [7] = test system: guinea pig Muscarinic, Peripheral (Mperiperal) Receptor, Non-selective Binding, gene 100379235; experiment: NVS_GPCR_gMPeripheral_NonSelective: NovaScreen (NVS) G Protein-Coupled Receptor Assay for guinea pig Muscarinic, Peripheral (Mperiperal) Receptor, Non-selective Binding (AID 2283250)
# Summary of the method: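 Screened in duplicate at 25 uM, hits retested in concentration series to 50 uM max, using bladder membrane radioligand displacement from guinea pig. Filtration and scintillation counting 1 h post-dose, fitted relative to DMSO.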
# [8] = target: guinea pig Leukotriene D4 Receptor (LTD4), CYSLTR1 (gene 100135514) (UniProt Q2NNR5); experiment: NVS_GPCR_gLTD4: NovaScreen (NVS) G Protein-Coupled Receptor Assay for guinea pig Leukotriene D4 Receptor (LTD4) (AID 2283248)
# Summary of the method: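 Guinea pig lung membrane preparation; bound radioligand measured by filter scintillation after 1 h, loss of signal versus DMSO marking displacement. Compounds tested at 25 uM in duplicate, hits retested to max 50 uM.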
# [9] = target: human Serotonin, 5-Hydroxytryptamine Receptor 6 (5HT6), HTR6 (gene 3362) (UniProt P50406); experiment: NVS_GPCR_h5HT6: NovaScreen (NVS) G Protein-Coupled Receptor Assay for human Serotonin, 5-Hydroxytryptamine Receptor 6 (5HT6) (AID 2283253)
# Summary of the method: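 Filter scintillation counting of radioligand displacement from HEK293-expressed 5HT6, 1 hour post-dose, with loss of signal relative to DMSO. Single 25 uM duplicates first, with concentration series for confirmation.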
# [10] = target: human Serotonin, 5-Hydroxytryptamine Receptor 7 (5HT7), HTR7 (gene 3363) (UniProt P34969); experiment: NVS_GPCR_h5HT7: NovaScreen (NVS) G Protein-Coupled Receptor Assay for human Serotonin, 5-Hydroxytryptamine Receptor 7 (5HT7) (AID 2283255);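 also: hits reduce specific radioligand binding relative to DMSO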
# Description: NVS_GPCR_h5HT7 is a biochemical, single-readout assay that uses extracted gene-proteins from CHO in a cell-free assay. Measurements were taken 1 hour after chemical dosing in a 96-well plate.NVS_GPCR_h5HT7 is one of one assay component(s) measured or calculated from the NVS_GPCR_h5HT7 assay. It is designed to make measurements of radioligand binding, a form of binding reporter, as detected with scintillation counting signals by Filter-based radiodetection technology.Data from the assay component NVS_GPCR_h5HT7 was analyzed into 1 assay endpoint. This assay endpoint, NVS_GPCR_h5HT7, was analyzed in the positive analysis fitting direction relative to DMSO as the negative control and baseline of activity. Using a type of binding reporter, loss-of-signal activity can be used to understand changes in the binding as they relate to the gene HTR7. Furthermore, this assay endpoint can be referred to as a primary readout, because the performed assay has only produced 1 assay endpoint. To generalize the intended target to other relatable targets, this assay endpoint is annotated to the gpcr intended target family, where the subfamily is rhodopsin-like receptor.
# as §1
# human Adenosine A2a Receptor (AdoRA2a), ADORA2A (gene 135), sequence (P29274 whole entry, looked up): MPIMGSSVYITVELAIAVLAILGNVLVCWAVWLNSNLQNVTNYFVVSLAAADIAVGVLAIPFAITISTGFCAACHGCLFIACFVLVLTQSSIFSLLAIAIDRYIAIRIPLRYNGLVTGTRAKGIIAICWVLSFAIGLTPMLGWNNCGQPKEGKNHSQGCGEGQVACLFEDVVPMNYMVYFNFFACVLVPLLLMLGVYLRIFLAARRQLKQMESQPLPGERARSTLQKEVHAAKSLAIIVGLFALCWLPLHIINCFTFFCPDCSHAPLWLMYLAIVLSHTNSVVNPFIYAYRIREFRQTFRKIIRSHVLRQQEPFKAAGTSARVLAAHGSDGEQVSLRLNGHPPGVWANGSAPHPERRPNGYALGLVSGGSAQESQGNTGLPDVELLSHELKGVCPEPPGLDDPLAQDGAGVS
# human Adrenergic, Alpha 2A Receptor (Adra2A), ADRA2A (gene 150), sequence (P08913 whole entry, looked up): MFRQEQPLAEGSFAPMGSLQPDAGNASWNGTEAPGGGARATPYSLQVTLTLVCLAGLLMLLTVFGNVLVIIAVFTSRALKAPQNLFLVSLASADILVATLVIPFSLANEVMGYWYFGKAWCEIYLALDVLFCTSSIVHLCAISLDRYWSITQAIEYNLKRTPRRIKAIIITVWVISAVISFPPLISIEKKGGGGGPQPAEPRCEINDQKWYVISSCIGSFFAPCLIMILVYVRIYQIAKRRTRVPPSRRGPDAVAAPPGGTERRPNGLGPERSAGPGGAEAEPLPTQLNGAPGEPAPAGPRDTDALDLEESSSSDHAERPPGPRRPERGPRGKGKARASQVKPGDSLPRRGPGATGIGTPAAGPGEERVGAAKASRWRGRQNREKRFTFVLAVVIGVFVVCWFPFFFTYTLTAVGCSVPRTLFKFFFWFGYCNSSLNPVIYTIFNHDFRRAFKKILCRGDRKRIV
# human Serotonin, 5-Hydroxytryptamine Receptor 7 (5HT7), HTR7 (gene 3363), sequence (P34969 whole entry, looked up): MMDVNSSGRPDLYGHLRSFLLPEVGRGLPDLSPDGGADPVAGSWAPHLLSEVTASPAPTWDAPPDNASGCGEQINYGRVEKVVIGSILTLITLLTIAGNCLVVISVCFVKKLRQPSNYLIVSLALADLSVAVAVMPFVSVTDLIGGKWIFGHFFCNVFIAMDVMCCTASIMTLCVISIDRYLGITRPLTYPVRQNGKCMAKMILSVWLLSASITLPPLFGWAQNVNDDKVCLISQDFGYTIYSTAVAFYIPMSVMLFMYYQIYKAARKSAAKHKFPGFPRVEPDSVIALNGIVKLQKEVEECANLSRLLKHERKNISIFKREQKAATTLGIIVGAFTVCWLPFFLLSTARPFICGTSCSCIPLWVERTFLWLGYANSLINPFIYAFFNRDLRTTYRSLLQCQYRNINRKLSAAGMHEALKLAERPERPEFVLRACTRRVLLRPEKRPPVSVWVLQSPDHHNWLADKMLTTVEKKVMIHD
# human Serotonin, 5-Hydroxytryptamine Receptor 5A (5HT5A), HTR5A (gene 3361), sequence (P47898 whole entry, looked up): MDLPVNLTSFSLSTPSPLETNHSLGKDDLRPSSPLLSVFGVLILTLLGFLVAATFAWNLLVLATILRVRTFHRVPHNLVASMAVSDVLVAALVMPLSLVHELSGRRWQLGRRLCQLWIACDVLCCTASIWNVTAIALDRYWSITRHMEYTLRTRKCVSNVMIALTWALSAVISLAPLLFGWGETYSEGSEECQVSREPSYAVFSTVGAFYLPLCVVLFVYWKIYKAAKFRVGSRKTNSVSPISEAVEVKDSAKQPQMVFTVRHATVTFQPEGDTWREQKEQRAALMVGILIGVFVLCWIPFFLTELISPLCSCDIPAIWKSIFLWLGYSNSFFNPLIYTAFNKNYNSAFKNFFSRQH
# guinea pig Opioid, Kappa 1 Receptor (OpiateK), OPRK1 (gene 100135587), sequence (P41144 whole entry, looked up): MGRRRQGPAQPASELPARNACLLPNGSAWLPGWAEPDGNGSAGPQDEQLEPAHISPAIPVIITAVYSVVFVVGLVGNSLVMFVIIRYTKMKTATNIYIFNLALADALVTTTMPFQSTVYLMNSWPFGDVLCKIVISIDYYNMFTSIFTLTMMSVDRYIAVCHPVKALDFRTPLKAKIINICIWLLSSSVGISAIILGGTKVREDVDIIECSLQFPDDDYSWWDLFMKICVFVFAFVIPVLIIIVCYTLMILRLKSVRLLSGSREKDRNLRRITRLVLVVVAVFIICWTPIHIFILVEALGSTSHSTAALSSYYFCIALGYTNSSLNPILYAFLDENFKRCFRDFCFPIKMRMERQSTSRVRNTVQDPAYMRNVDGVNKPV
# human Serotonin, 5-Hydroxytryptamine Receptor 2A (5HT2A), HTR2A (gene 3356), sequence (P28223 whole entry, looked up): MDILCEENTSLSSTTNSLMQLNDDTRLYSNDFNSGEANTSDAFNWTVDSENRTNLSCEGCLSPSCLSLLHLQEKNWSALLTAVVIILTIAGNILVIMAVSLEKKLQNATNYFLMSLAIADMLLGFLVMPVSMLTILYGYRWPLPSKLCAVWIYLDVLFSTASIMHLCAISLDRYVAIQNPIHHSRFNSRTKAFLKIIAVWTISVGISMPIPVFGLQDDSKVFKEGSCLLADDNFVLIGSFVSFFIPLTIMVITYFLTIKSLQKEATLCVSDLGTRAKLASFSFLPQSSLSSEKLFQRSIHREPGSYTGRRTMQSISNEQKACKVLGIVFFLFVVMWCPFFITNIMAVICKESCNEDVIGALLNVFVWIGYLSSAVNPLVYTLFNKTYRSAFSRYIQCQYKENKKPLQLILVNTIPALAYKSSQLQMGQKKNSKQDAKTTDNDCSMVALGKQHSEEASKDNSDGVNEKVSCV
# human Adenosine A1 Receptor (AdoRA1), ADORA1 (gene 134), sequence (P30542 whole entry, looked up): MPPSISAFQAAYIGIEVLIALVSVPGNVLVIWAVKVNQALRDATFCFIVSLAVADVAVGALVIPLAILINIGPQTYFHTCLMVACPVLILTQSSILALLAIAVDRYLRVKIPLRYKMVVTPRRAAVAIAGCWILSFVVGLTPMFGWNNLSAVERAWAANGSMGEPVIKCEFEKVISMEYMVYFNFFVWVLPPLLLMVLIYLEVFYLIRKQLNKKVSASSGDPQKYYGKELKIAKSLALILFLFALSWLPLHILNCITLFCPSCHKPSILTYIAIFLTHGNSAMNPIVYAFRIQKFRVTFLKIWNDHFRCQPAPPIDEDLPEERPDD
# human Serotonin, 5-Hydroxytryptamine Receptor 6 (5HT6), HTR6 (gene 3362), sequence (P50406 whole entry, looked up): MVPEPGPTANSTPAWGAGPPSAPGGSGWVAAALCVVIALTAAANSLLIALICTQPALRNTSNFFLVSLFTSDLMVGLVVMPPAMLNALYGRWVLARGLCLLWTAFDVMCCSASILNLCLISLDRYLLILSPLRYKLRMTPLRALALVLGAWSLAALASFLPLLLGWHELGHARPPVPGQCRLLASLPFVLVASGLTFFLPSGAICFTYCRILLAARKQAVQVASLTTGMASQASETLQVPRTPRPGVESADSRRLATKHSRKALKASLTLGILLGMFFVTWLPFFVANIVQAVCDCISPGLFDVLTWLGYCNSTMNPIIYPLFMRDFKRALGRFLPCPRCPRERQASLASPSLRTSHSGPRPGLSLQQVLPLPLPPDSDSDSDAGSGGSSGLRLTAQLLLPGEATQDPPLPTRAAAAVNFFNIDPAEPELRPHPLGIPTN
# guinea pig Leukotriene D4 Receptor (LTD4), CYSLTR1 (gene 100135514), sequence (Q2NNR5 whole entry, looked up): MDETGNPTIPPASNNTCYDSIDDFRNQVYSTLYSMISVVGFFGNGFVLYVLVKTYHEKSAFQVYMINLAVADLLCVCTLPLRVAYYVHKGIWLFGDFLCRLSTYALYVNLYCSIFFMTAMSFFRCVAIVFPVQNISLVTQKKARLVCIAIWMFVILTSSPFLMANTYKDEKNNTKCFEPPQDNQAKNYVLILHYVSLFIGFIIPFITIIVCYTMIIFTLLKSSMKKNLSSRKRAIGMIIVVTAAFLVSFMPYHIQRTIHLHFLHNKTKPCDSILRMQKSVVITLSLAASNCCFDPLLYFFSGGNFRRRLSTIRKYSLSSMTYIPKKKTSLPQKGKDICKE
compound,measurement,setting,value
C=CCOC(Cn1ccnc1)c1ccc(Cl)cc1Cl (stereo not drawn),AC50,[1],12.2 µM (active)
same,AC50,[2],16.4 µM (active)
CCCCCOC(=O)COc1cc(N2C(=O)C3=C(CCCC3)C2=O)c(F)cc1Cl,outcome,[3],inactive
CCOC(=O)C(C)Oc1ccc(Oc2cnc3cc(Cl)ccc3n2)cc1 (stereo not drawn),outcome,[4],inactive
CC(C)CCCCCCc1ccc(O)cc1,outcome,[5],inactive
N#CSCSc1nc2ccccc2s1,outcome,[6],inactive
same,AC50,[7],7.3 µM (active)
same,AC50,[2],4.68 µM (active)
C[C@]12CC[C@@H]3c4ccc(O)cc4C[C@@H](CCCCCCCCCS(=O)CCCC(F)(F)C(F)(F)F)[C@H]3[C@@H]1CC[C@@H]2O (stereo partly drawn),outcome,[6],inactive
same,outcome,[4],inactive
CCNc1nc(N)nc(Cl)n1,outcome,[8],inactive
same,outcome,[4],inactive
same,AC50,[3],207 nM (active)
same,AC50,[5],9.05 µM (active)
CC(C)(C)[C@@H](O)[C@@H](Cc1ccc(Cl)cc1)n1cncn1,outcome,[1],inactive
COC(=O)CSc1cc(N=c2sc(=O)n3n2CCCC3)c(F)cc1Cl,outcome,[2],inactive
Oc1ccc(C(c2ccc(O)cc2)C(Cl)(Cl)Cl)cc1,AC50,[4],6.9 µM (active)
same,AC50,[9],0.18 µM (active)
same,outcome,[3],inactive
same,AC50,[10],6.91 µM (active)
S=C(S)NCCNC(=S)S.[Mn+2].[S-]C([S-])=NCCN=C([S-])[S-].[Zn+2],outcome,[6],inactive
same,AC50,[10],2.48 µM (active) and 5.86 µM (active) and 2.62 µM (active)
same,outcome,[10],inactive
CC(C)(c1ccc(O)cc1)c1ccc(O)cc1,outcome,[1],inactive
same,AC50,[3],11.9 µM (active) and 1.83 µM (active)
same,outcome,[10],inactive
c1ccc2[nH]c(-c3cscn3)nc2c1,AC50,[5],4.91 µM (active)
CC(=O)S[C@@H]1CC2=CC(=O)CC[C@]2(C)[C@H]2CC[C@@]3(C)[C@@H](CC[C@@]34CCC(=O)O4)[C@H]12,AC50,[1],13.2 µM (active)
